Where “and” joins values, the source holds several entries; their conditions need not be identical. Identical values can stand only once.

Among the data in PubChem BioAssay AID651871 (Sanford-Burnham Center for Chemical Genomics, 2012) are activity (protection/inhibition) values, retold here.

This assay has as its system H9c2. In words: protection of cardiomyocytes from stress damage, SAR follow-up, cell-based, panel, H9c2 and HL-1, ATP luminescence, set 2 (AID 651871).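 Also: cells exposed to stressor for 2 h before ATP readout; reference of the scale not given here.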 As to conditions: H9c2/HL-1 cardiomyocytes, 2-deoxyglucose stress, with 2-deoxyglucose; run 6, at 79 µM (top of the series).
Take `COc1ccc2nc(-c3cc(OC)c(OC)c(OC)c3)cc(C(=O)NCC(=O)Nc3ccc(C(C)=O)cc3)c2c1`: the activity (protection/inhibition) came to 91.5%.

As to `COc1ccc2c(c1OC)C(=O)N1c3ccccc3C(=O)N(Cc3cccc(Cl)c3Cl)C21` (stereo not drawn), the activity (protection/inhibition) was 104% and 66.4% and -6.1%.

For `CCOC(=O)c1cccc(NC(=O)CNC(=O)c2cc(-c3cc(OC)c(OC)c(OC)c3)nc3ccccc23)c1`, the activity (protection/inhibition) stood at 73.8%.
